The results in this text go back to PubChem BioAssay.

Where “and” joins values, the source holds several entries; their conditions need not be identical. Equal entries are not always repeated. Calls of active or inactive are those of the source.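 Rule for the calls, unless noted: active = thallium flux through the channel raised or lowered by more than 3 SD from vehicle-only wells, actives on both sides; inactive = the rest.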

Test [1] is described as follows: P. berghei load reduction in hepatocytes – cell-based, HepG2, luciferase luminescence, HepG2 viability, primary screen (AID 624349; in the data active = parasite load remaining mostly below about 12%, no sharp cut-off; inactive = mostly above about 10%;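 note: 100% = mean of DMSO negative control wells on the same plate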). Particulars: P. berghei liver stage in HepG2, luciferase luminescence, concentration not given here; parasite load remaining: stronger effect = lower value; viability: measured here: HepG2 viability without parasites.
Test [2] can be described thus: signal quenchers or enhancers, Cy5 substrate/SSB – biochemical, NIH Clinical Collection, E. coli SSB, artefact control for HCV NS3 helicase inhibitor project (AID 743268; call rule not given here). The note with it: Cy5-oligo bound E. coli SSB, fluorescence interference.
The test system of test [3] is Hepatitis C virus NS3 helicase. Description: blockers of NS3h binding to DNA – biochemical, fluorescence polarization, NIH Clinical Collection, primary screen (AID 743270; call rule not given here). Particulars: NS3 helicase binding to Cy5-dT15 DNA, stronger effect = higher value, concentration not given here.
For test [4], the target named is Single-stranded DNA-binding protein (Escherichia coli (strain K12)) (UniProt P0AGE0). The experiment in a line: SSB-ssDNA binding inhibitors – biochemical, fluorescence polarization, NIH Clinical Collection, counter-screen for HCV NS3 helicase inhibitor project (AID 743271; in the data active = inhibition above about 28%). Particulars: E. coli SSB-DNA binding, stronger effect = higher value, concentration not given here.
The nature of test [5]: compounds distorting NS3 helicase fluorescence signal – biochemical, NIH Clinical Collection, artefact control for HCV NS3 helicase inhibitor project (AID 743272; call rule not given here;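 note: HCV NS3 helicase with a Cy5 labelled single stranded DNA probe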). Particulars: fluorescence interference counterscreen, HCV NS3 helicase assay; stronger effect = lower value. In general terms: Counterscreens check selectivity or assay interference.
Test [6] deals with 6-phosphogluconate dehydrogenase, decarboxylating (Homo sapiens) (UniProt P52209). Description: inhibition of human phosphogluconate dehydrogenase – biochemical, recombinant enzyme, NADPH absorbance, primary screen (AID 1159550;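 active = at least 20% inhibition of 6-phosphogluconate dehydrogenase activity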). The note with it: recombinant 6PGD, NADPH absorbance 341 nm; at 10 µM; stronger effect = higher value.
6-phosphogluconate dehydrogenase, decarboxylating (Homo sapiens), sequence (P52209 whole entry, looked up): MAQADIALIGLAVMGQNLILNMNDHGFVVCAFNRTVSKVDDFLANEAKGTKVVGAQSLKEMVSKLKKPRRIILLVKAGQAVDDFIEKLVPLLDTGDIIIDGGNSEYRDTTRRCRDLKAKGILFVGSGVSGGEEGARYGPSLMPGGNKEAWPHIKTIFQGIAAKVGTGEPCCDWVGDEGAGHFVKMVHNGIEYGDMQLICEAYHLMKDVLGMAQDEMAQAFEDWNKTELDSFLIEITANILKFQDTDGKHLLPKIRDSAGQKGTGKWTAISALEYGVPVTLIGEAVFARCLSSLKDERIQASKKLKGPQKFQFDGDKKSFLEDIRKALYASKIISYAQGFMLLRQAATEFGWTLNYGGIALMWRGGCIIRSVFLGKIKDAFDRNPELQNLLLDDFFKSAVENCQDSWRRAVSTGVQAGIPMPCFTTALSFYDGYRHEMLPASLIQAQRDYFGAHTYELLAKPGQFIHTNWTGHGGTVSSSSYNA
Test [7] can be described thus: modulation of C. elegans fzo-1 (AID 1259413; call rule not given here;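 note: fzo-1 mutant C. elegans worms in liquid wells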). Particulars: C. elegans fzo-1 modulator screen, mean read-out; stronger effect = higher value.
Test [8] in a line: viability loss with induced miR-34 in A549 – imaging, A549 dox-inducible miR-34, nuclei and caspase counts, primary screen (AID 1347080;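 active = compounds whose cell count with miR-34 switched on is under 0.7 times the count with it off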). The note with it: A549 miR-34 inducible, Hoechst nuclei count, 48 h.
Test [9] in a line: MELAS cybrid and Rieske KO viability enhancers – cell-based, MELAS cybrids, Rieske KO mouse fibroblasts, CellTiter-Glo, primary screen (AID 1508586;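 active = mean z-score across replicates of 1.96 or higher in either the MELAS or the Rieske mutant cell line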;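 note: z relative to plate mean and SD of compound and empty wells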). Particulars: low glucose.
Test [10] is described as follows: galactose survival enhancers in mitochondrial complex I cybrids – cell-based, galactose medium, ATP luminescence, primary screen (AID 1645843;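 active = z-score of at least 1.8 in each of two replicates, scored against plate mean and spread of sample wells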;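 note: positive z means more ATP and so rescue of galactose-driven cybrid death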). Particulars: complex I mutant cybrid cells, 72 h, stronger effect = higher value.
In test [11] the test system is F380Y. Description: BK channel mutant inhibitors and activators – cell-based, U2OS BacMam, thallium flux, beta subunits, selectivity assay, profiling panel (AID 1259406).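 Note: initial slope of Thallos dye fluorescence rise after thallium is added; log ratio against the mean of 0.3% DMSO vehicle wells on the same plate.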 The note with it: U2OS BacMam BK variants, at 30 µM.
The subject of test [12] is F380Y/beta2Delta. The description is as above. The note with it: U2OS BacMam BK variants, at 30 µM.
Test [13] addresses Calcium-activated potassium channel subunit alpha-1 (Homo sapiens) + Leucine-rich repeat-containing protein 26 (Homo sapiens) (UniProt Q12791+Q2I0M4). Described as above. Particulars: U2OS BacMam BK variants, F380Y/Slo1WT/gamma1, at 30 µM.
Test [14] relates to R275C. Described as above. Particulars: U2OS BacMam BK variants, at 30 µM.
Test [15] concerns R275C/beta1. The test is described as above. Particulars: U2OS BacMam BK variants, at 30 µM.
In test [16] the test system is R275C/beta2Delta. The test is described as above. The note with it: U2OS BacMam BK variants, at 30 µM.
Test [17] in a line: EMT-state selective cytotoxicity in co-culture – imaging, PC-3E GFP, TEM4-18 mCherry, primary screen (AID 1345086;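 active = compounds killing one labelled cell type while sparing the other, by normalised counts and ratio limits, not self-fluorescent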;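 for all read-outs here: cells exposed to compound for 72 h before imaging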;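 for red/green cell ratio (normalised): normalised mesenchymal count divided by normalised epithelial count so high means epithelial killing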). Particulars: PC-3E GFP / TEM4-18 mCherry co-culture, imaging cell counts, at 1 µM; for red/green cell ratio (normalised): actives lie on both sides, counts scaled to control wells, 1 = unselective.
Test [18] deals with NAD(+) hydrolase SARM1 (Homo sapiens) (UniProt Q6SZW1). Description: blocking NAD cleavage by SARM1 SAM-TIR – cell lysate, NAD-Glo luminescence (AID 1508614;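 active = compound whose remaining NAD level is above about 45 nM, limit read from the data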;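 note: higher remaining NAD means stronger inhibition of SARM1 NADase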). The note with it: SAM-TIR HEK293T lysate NADase, at 1 µM, stronger effect = higher value.
NAD(+) hydrolase SARM1 (Homo sapiens), sequence (Q6SZW1 whole entry, looked up, the tested form may be a part): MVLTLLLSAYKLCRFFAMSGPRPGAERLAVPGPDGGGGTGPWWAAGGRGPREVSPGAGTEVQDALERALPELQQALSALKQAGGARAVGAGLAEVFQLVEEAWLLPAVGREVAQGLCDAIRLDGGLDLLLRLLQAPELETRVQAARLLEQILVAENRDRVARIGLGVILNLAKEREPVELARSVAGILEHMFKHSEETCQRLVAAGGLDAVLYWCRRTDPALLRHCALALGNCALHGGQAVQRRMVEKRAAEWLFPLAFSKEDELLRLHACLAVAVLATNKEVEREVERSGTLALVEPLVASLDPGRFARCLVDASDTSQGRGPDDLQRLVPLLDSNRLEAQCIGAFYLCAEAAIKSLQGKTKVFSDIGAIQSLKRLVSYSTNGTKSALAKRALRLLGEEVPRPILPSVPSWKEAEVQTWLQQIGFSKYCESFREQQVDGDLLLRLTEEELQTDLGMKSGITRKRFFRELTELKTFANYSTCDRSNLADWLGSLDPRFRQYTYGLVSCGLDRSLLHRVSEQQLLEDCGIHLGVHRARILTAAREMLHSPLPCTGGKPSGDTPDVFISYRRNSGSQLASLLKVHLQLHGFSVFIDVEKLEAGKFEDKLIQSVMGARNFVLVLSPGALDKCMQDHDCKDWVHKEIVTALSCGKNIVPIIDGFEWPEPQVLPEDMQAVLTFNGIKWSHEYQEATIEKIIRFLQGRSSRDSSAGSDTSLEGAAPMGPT
Test [19] concerns the target Mitogen-activated protein kinase 7 (Homo sapiens) (UniProt Q13164). The experiment in a line: Gal4-ERK5 driven luciferase induction – cell-based, HTS, primary screen (AID 1508626;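 active = luciferase signal above three times the same-plate solvent-only control wells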;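 note: luciferase driven by Gal4-ERK5 fusion binding five Gal4 sites before minimal TATA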). The note with it: HeLa Gal4-ERK5 transactivation, 18 h, at 5 µM, stronger effect = higher value.
The mark [20] stands for this setting: stronger effect = lower value, cell number ratio, induced over uninduced.
The mark [21] stands for this setting: measured here: relative caspase fold change +Dox/-Dox.
Setting [22] is: measured here: total cells with miR-34 induction, stronger effect = lower value.
Setting [23] is: measured here: total cells without miR-34 induction.
Where [24] appears, read: MELAS cybrid survival, CellTiter-Glo 48 h, stronger effect = higher value.
[25] abbreviates: Rieske KO mouse fibroblast survival, CellTiter-Glo 72 h.
Where [26] appears, read: measured here: epithelial PC-3E GFP cell survival.
Where [27] appears, read: measured here: mesenchymal TEM4-18 mCherry cell survival.

Calcium-activated potassium channel subunit alpha-1 (Homo sapiens) + Leucine-rich repeat-containing protein 26 (Homo sapiens), sequence (Q2I0M4 whole entry, looked up, one chain of several): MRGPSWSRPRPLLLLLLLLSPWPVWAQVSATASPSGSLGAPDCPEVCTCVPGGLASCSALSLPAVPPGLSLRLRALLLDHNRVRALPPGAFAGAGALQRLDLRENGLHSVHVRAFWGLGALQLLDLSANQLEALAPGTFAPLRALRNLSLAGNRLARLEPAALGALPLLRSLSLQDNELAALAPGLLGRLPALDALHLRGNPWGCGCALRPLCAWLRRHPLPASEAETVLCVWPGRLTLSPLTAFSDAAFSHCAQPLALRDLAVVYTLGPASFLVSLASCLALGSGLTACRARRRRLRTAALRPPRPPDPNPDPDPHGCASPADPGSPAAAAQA
Mitogen-activated protein kinase 7 (Homo sapiens), sequence (Q13164 whole entry, looked up, the tested form may be a part): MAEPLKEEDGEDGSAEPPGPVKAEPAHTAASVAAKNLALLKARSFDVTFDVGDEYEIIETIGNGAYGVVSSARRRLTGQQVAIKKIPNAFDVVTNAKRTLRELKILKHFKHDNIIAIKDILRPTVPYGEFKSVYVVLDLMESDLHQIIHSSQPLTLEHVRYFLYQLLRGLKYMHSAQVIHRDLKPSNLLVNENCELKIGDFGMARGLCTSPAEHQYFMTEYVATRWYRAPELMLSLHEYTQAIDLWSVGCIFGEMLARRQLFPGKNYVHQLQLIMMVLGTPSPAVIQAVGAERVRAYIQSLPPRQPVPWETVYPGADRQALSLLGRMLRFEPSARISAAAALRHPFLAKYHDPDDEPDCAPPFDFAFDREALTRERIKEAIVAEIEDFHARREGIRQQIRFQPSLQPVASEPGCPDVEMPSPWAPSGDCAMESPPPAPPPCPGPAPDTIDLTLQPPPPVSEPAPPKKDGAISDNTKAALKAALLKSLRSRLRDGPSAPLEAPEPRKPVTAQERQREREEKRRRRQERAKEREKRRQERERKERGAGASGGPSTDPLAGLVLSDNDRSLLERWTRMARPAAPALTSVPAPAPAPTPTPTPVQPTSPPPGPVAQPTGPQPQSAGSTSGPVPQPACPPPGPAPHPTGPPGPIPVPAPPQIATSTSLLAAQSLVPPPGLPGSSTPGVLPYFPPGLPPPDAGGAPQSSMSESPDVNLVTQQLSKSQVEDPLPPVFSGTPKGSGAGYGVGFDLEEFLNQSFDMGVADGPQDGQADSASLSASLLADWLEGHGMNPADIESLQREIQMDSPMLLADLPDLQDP

A word on the viability: it is a read-out of living cells in per cent, often relative to untreated cells. The inhibition is the drop in the measured response relative to a control, in per cent. As to `CC(C)[N+]1(C)C2CCC1CC(OC(=O)C(CO)c1ccccc1)C2` (stereo not drawn), in test [1], the parasite load remaining was 58.8% (inactive) and 74.5% (inactive). Moreover, in [1], the viability is 98.1% and 77.4%. The fluorescence ratio in test [2] is 1.07 (inactive); in test [5], 1.02 (inactive). Also, the inhibition was -3.18% (inactive) in [3], -3.53% (inactive) in test [4] and 11.9% (inactive) in test [6]. Further, the mean signal in [7] is 254 (inactive). The fold change in test [8] (setting [20]) is 0.921 (inactive) and 0.934 (inactive) and 0.97 (inactive); in [8] (setting [21]), 0.608 and 0.704 and 0.785. Moreover, the cell count in test [8] (setting [22]) is 10300 and 7770 and 8120; in test [8] (setting [23]) it was 11100 and 8310 and 8370. The z-score was 0.162 (inactive) in test [9] (setting [24]); -0.136 in [9] (setting [25]); 0.14 (inactive) and 0.88 (inactive) in [10]. In addition, the log fold change Tl+ flux in test [11] is 0.00902 (inactive); in [12], -0.00601 (inactive); in test [13] it was 0.0518 (inactive); in test [14], 0.0409 (inactive); in [15] it was -0.0331 (inactive); in [16], 0.000928 (inactive).
Take `Cn1cc[nH]c1=S`: the fluorescence ratio in [2] and in test [5] was 1.03 (inactive) throughout. Further, the figures for the inhibition in test [3], in test [4] and in [6] were -3.18% (inactive), -5.05% (inactive) and -12.3% (inactive), respectively. The mean signal in test [7] was 225 (inactive). The red/green cell ratio (normalised) in test [17] was 0.96 (inactive). Moreover, the results for the normalised cell number in test [17] (setting [26]) and in [17] (setting [27]) were 1.12 and 1.08, respectively. Also, the z-score in [9] (setting [24]) was -0.106 (inactive) and 0.275 (inactive) and 0.138 (inactive); in test [9] (setting [25]), 0.1 and 0.646 and -0.619; in [10], 1.27 (inactive) and 0.25 (inactive). In test [18], the remaining NAD was 10 nM (inactive). For the same compound, the luciferase signal in [19] was 92 AU (inactive). The log fold change Tl+ flux in [11] is 0.00366 (inactive); in [12], -0.00456 (inactive); in test [13], -0.014 (inactive); in test [14], -0.00969 (inactive); in [15], -0.000997 (inactive); in test [16] it was -0.0252 (inactive).
Take `CON=C(C(=O)NC1C(=O)N2C(C(=O)O)=C(COC(C)=O)CSC12)c1csc(N)n1` (stereo not drawn): the parasite load remaining in test [1] is 73.2% (inactive). In addition, the viability in [1] amounted to 130%. Further, the fluorescence ratio in test [2] and in test [5] was 1.03 (inactive) each time. For the same compound, the inhibition is 4.09% (inactive) in test [3], 36.1% (active) in [4] and -1.56% (inactive) in test [6]. Besides, the fold change in [8] (setting [20]) was 0.991 (inactive); in test [8] (setting [21]), 2.86. Besides, the results for the cell count in test [8] (setting [22]) and in [8] (setting [23]) were 11400 and 11500, respectively. In test [10], the z-score is 0.145 (inactive). Further, the log fold change Tl+ flux is -0.0263 (inactive) in test [11]; 0.0186 (inactive) in test [12]; -0.0048 (inactive) in test [13]; 0.0263 (inactive) in test [14]; -0.0272 (inactive) in test [15]; -0.0298 (inactive) in test [16].
Take `O=C(O)CCC(=O)OCC(NC(=O)C(Cl)Cl)C(O)c1ccc([N+](=O)[O-])cc1` (stereo not drawn): the inhibition in test [6] is 1.37% (inactive). For the same compound, the red/green cell ratio (normalised) in test [17] is 1.01 (inactive). The normalised cell number in [17] (setting [26]) turned out to be 1.15; in test [17] (setting [27]) it was 1.16.
Regarding `C#C[C@]1(O)CC[C@H]2[C@@H]3CCC4=CC(=O)CC[C@@H]4[C@H]3CC[C@@]21C`, the fluorescence ratio in test [2] and in test [5] was 0.96 (inactive) throughout. In addition, the inhibition is 1.36% (inactive) in test [3], 3.34% (inactive) in [4] and -1.74% (inactive) in test [6]. In addition, the fold change was 0.992 (inactive) and 0.97 (inactive) and 0.797 (inactive) in test [8] (setting [20]); 3.48 and 0.712 and 1.56 in test [8] (setting [21]). The cell count in test [8] (setting [22]) is 9410 and 9190 and 8090; in test [8] (setting [23]) it was 9490 and 9470 and 10100. Also, the z-score in [9] (setting [24]) is 0.108 (inactive) and 0.243 (inactive); in test [9] (setting [25]), 0.0145 and -0.237; in test [10] it was -0.71 (inactive) and 0.54 (inactive). In addition, the remaining NAD in test [18] was 10 nM (inactive). In addition, the luciferase signal in [19] is 48 AU (inactive). For the same compound, the log fold change Tl+ flux in [11] was 0.0234 (inactive); in [12] it was 0.0279 (inactive); in test [13], 0.0181 (inactive); in test [14] it was 0.0301 (inactive); in test [15] it was 0.0324 (inactive); in test [16] it was 0.062 (inactive).
